# Source: PubChem
# Only a selection was taken, and hits are over-represented in it overall.
# RBX1-CUL1 inh: inhibitors of human ROC1-CUL1 ubiquitin ligase activity. P62877+Q13616. in vitro K48 di-Ub FRET, acceptor:donor ratio, 45 min. inhibition, % at 10 µM. 140,000 tested, 0.6% active. AID 1347404; in the data active = inhibition above about 25%
# * = called active by the depositor.
SMILES,RBX1-CUL1 inh
CC(=O)Oc1c(Cl)c(=O)n(C)c2ccccc12,60*
O=C1NN(c2cccc(Br)c2)C(=O)/C1=C\c1cccc(OC(=O)c2cccs2)c1,87*
CCOc1ccccc1N1C(=O)c2ccc(C(=O)Nc3ccc(Br)cc3C(=O)O)cc2C1=O,-3
CC1=C(C)C[C@@](C#N)(C(F)(F)F)[C@](C#N)(C(F)(F)F)C1,-2
CCCC(=O)N1CCN(c2ccc(NC(=O)CSc3ccc(Cl)cc3)cc2)CC1,-4
Oc1ccc(NCc2ccc(Cl)cc2)cc1,94*
O=C(NCCCc1ccncc1)C1CC12CCN(C(=O)c1csc(-c3cccs3)n1)CC2 (configuration not stated),1
O=C(c1cccc(F)c1)N1CCOc2ccc(CN3CCC(OCc4ccccc4)CC3)cc2C1,-6
Cc1ccc2nc(N3C(=O)C(=O)C(C(=O)c4cc5ccccc5o4)C3c3ccccc3)sc2c1 (configuration not stated),-3
COc1ccc(S(=O)(=O)Nc2ccc(-c3cn4c(C)csc4n3)cc2)cc1,2
O=C(Nc1ccccc1Cl)c1ccc(Cl)c(S(=O)(=O)N2CCCC2)c1,2
COc1ccc(/C=C2\N=C(c3ccccc3)OC2=O)cc1[N+](=O)[O-],0
CCOC(=O)c1c(NC(=O)CSc2nnc(CNc3ccc(F)cc3)n2CC2CCCO2)sc2c1CCCC2 (configuration not stated),5
C[n+]1c2ccccc2n2nc3c(cc21)c1cccnc1c1ncccc31,-4
O=C(c1cccs1)C1CCCN(C(=O)Cn2nnnc2CN2CCOCC2)C1 (configuration not stated),0
CN1CCN(c2cc3ccccc3c(=O)c3ccccc23)CC1,-3
C=CCN1C(=O)/C(=C/c2c(OCc3ccccc3C#N)ccc3ccccc23)C(=O)NC1=S,14
CCOCCc1nnc(NC(=O)NC(C)c2cn3ccsc3n2)s1 (configuration not stated),17
COC(=O)c1ccc(C(=O)OC)c(NC(=O)CCc2ccccc2)c1,-2
Cc1cccc(N2NC(=O)/C(=C/c3ccc(-c4ccc(S(N)(=O)=O)cc4)o3)C2=O)c1,32*
Cc1nn(C)cc1/C=C1\SC(=S)NC1=O,-2
CCn1c(-c2ccccc2F)nc2cc(C(=O)N3CC4CCC3C4)cc(NC(C)=O)c21 (configuration not stated),3
CC(=O)N1N=C(c2ccc(C(F)(F)F)cc2)OC1c1ccccc1Cl (configuration not stated),-10
COc1cc(Br)c(Br)c(/C=C2\SC(c3ccc(C)cc3)=NC2=O)c1O,93*
Clc1ccc(-c2cnc3ccccc3n2)cc1,0
SMILES,RBX1-CUL1 inh
CCN1CCN(c2nc(C)c3c(n2)CC(c2ccccc2)CC3=O)CC1 (configuration not stated),-5
Cc1[nH][nH]c(=O)c1C(c1c(C)[nH][nH]c1=O)c1cn(Cc2cccc3ccccc23)c2ccccc12,39*
Cc1noc(N2C(=O)c3c(Cl)c(Cl)c(Cl)c(Cl)c3C2=O)c1C,2
CCc1ccccc1NC(=O)C1CC(=O)NC(=Nc2cc(OC)ccc2OC)S1 (configuration not stated),4
CC1(N2CCOCC2)C(=O)c2ccccc2C1=O,0
Oc1ccc2oc(Cc3ccccc3)c(Br)c2c1,7
CC(C)(C)c1ccc(S(=O)(=O)Nc2cc(SCC(=O)O)c(O)c3ccccc23)cc1,92*
Cc1cccc(NC(=O)Nc2ncccc2C)c1,0
CCCCN1C(=O)C(=C/C=C/c2ccco2)C(=O)N(CCCC)C1=S,31*
CC(C)(C)C(=O)N1CCN(c2ccnc3cc(Cl)ccc23)CC1,7
COc1cccc(C(=O)COC(=O)CN2C(=O)c3c(Cl)c(Cl)c(Cl)c(Cl)c3C2=O)c1,-7
Cc1ccc(N2C(=O)NC(=O)C(C=Nc3ccc(O)c(C(=O)O)c3)C2=O)cc1C (configuration not stated),-5
Cc1ccc(NC(=O)CN2C(=O)S/C(=C\c3ccc(N4CCCC4)c(F)c3)C2=O)c(C)c1,-6
CN=C1S/C(=C\c2ccc(-c3ccc(Cl)cc3C(=O)O)o2)C(=O)N1C,3
Cc1c(Cl)cccc1N1C(=O)/C(=C/c2cccn2-c2cccc(C(=O)O)c2)C(=O)NC1=S,101*
CN(C)C(=O)Oc1ccc(-c2c[n+]3cc(NC(=O)c4ccccc4)ccc3n2C)cc1,2
Cn1nnnc1Sc1ccc([N+](=O)[O-])cc1Cl,-4
O=C(Nc1ccccc1Br)c1cccc2c1-c1ccccc1C2=O,8
Clc1ccc(CNc2ccc(N3CCN(Cc4ccccc4)CC3)cc2)cc1,2
C(/C=C/c1cccc2ccccc12)=C\c1ccccc1,-5
Cc1ccccc1C(=O)N1CCN(c2ccc(NC(=O)c3ccccc3Br)cc2)CC1,4
CCOC(=O)c1cccc(-c2ccc(C(c3c(C)[nH][nH]c3=O)c3c(C)[nH][nH]c3=O)o2)c1,39*
Cc1cccc(NS(=O)(=O)c2ccc3c(c2)[C@H]2C=CC[C@H]2[C@@H](c2ccc(C(C)(C)C)cc2)N3)c1,-2
CN=C1CC=CC=C(C(=O)/C=C/c2ccc(C)cc2C)C1=O,103*
CC(C)(C)c1ccc(C2Nc3cccc4cccc(c34)N2)cc1,-7
SMILES,RBX1-CUL1 inh
CCOC(=O)C=CCn1nnn(-c2ccc(Cl)cc2)c1=O,2
CCOc1ccc(C(Nc2cc(C)ccn2)c2ccc3cccnc3c2O)cc1C (configuration not stated),-1
CC(C)(CO)NCc1ccc(Cl)cc1,1
CC12C=CC(C)(O1)C1C(=O)N(c3cccc(C(F)(F)F)c3)C(=O)C12 (configuration not stated),3
CCn1c(Cc2ccccc2)nnc1SCC(=O)Nc1cccc(C)c1,8
Cc1ccc(N=C(Nc2cccc3ccccc23)C(=Nc2ccc(C)cc2)Nc2cccc3ccccc23)cc1,0
COc1cc(C2C3=C(CC(C)(C)CC3=O)OC(=N)C2C#N)ccc1OCc1ccccc1 (configuration not stated),-2
CCn1cc(-c2cc(C(=O)N(C)Cc3nonc3C)c3ccccc3n2)cn1,-3
Cc1sc2nc(C)n(N)c(=O)c2c1-c1ccc(Cl)cc1,6
CN(Cc1cnccn1)Cc1cn[nH]c1-c1ccc(-c2ccccc2)cc1,3
CCOC(=O)c1c(-c2ccc(Cl)cc2)csc1NC(=O)C(C)(C)C,6
N#C/C(=C\c1ccc(Cl)s1)C(N)=O,3
CC(=O)Oc1ccc(-n2c(C)cc(/C=C3\C(=O)N(c4ccccc4)N=C3C)c2C)cc1,4
CCC(CC)c1nn2c(N)c(C=C3C=CC(=O)C(OC)=C3)c(=O)nc2s1,12
CCCCCCN1C(=O)/C(=C/c2cc(OC)c(OC)c(OC)c2)N(C)C1=S,3
CCOCC(=O)Nc1ccc(N(CC)CC)cc1,3
CCOC(=O)c1ccc(N2C(=O)CC(NCc3ccc(F)cc3)C2=O)cc1 (configuration not stated),5
CC(C)(C)OC1CC(O)CC2C(=O)c3c(O)ccc(O)c3C(=O)C12 (configuration not stated),15
